# Laboratory results as given in PubChem BioAssay.
# Active and inactive are the calls of the source.
# Tests used:
# [1] = small molecules captured by biotinylated probe aFSTL3 – biochemical, small-molecule microarray, fluorescence 635/667, stem cell growth factor project, primary screen (AID 1064); conditions: higher = more signal;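 note: measures binding of the biotinylated anti-FSTL3 antibody to printed compounds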
# [2] = binders from COS7 lysate, DM2A8 probe, primary screen, torsin A project, cell lysate, small-molecule microarray, fluorescence 635/667 (AID 1065); conditions: higher = more signal, COS7 lysate expressing mutant human TOR1A
# [3] = small molecules captured by biotinylated probe aFGF2 – biochemical, small-molecule microarray, fluorescence 635/667, stem cell growth factor project, primary screen (AID 1067); conditions: higher = more signal;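 note: measures binding of biotinylated aFGF2 protein to printed compounds on slides; z-score merges feature fluorescence and signal-to-noise across triplicate slides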
# [4] = small molecules captured by biotinylated probe aFGF10 – biochemical, small-molecule microarray, fluorescence 635/667, stem cell growth factor project, primary screen (AID 1071); conditions: higher = more signal;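 note: score merges 667 nm spot intensity and signal to noise from triplicate slides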
# [5] = molecular target: Neurogenic locus notch homolog protein 2 (Homo sapiens) (UniProt Q04721); assay: small molecules binding Notch2 protein – biochemical, small-molecule microarray, 635 nm fluorescence, stem cell growth factors, primary screen (AID 1073); conditions: higher = more signal
# Chain of Neurogenic locus notch homolog protein 2 (Homo sapiens) (Q04721 whole entry, looked up, canonical isoform): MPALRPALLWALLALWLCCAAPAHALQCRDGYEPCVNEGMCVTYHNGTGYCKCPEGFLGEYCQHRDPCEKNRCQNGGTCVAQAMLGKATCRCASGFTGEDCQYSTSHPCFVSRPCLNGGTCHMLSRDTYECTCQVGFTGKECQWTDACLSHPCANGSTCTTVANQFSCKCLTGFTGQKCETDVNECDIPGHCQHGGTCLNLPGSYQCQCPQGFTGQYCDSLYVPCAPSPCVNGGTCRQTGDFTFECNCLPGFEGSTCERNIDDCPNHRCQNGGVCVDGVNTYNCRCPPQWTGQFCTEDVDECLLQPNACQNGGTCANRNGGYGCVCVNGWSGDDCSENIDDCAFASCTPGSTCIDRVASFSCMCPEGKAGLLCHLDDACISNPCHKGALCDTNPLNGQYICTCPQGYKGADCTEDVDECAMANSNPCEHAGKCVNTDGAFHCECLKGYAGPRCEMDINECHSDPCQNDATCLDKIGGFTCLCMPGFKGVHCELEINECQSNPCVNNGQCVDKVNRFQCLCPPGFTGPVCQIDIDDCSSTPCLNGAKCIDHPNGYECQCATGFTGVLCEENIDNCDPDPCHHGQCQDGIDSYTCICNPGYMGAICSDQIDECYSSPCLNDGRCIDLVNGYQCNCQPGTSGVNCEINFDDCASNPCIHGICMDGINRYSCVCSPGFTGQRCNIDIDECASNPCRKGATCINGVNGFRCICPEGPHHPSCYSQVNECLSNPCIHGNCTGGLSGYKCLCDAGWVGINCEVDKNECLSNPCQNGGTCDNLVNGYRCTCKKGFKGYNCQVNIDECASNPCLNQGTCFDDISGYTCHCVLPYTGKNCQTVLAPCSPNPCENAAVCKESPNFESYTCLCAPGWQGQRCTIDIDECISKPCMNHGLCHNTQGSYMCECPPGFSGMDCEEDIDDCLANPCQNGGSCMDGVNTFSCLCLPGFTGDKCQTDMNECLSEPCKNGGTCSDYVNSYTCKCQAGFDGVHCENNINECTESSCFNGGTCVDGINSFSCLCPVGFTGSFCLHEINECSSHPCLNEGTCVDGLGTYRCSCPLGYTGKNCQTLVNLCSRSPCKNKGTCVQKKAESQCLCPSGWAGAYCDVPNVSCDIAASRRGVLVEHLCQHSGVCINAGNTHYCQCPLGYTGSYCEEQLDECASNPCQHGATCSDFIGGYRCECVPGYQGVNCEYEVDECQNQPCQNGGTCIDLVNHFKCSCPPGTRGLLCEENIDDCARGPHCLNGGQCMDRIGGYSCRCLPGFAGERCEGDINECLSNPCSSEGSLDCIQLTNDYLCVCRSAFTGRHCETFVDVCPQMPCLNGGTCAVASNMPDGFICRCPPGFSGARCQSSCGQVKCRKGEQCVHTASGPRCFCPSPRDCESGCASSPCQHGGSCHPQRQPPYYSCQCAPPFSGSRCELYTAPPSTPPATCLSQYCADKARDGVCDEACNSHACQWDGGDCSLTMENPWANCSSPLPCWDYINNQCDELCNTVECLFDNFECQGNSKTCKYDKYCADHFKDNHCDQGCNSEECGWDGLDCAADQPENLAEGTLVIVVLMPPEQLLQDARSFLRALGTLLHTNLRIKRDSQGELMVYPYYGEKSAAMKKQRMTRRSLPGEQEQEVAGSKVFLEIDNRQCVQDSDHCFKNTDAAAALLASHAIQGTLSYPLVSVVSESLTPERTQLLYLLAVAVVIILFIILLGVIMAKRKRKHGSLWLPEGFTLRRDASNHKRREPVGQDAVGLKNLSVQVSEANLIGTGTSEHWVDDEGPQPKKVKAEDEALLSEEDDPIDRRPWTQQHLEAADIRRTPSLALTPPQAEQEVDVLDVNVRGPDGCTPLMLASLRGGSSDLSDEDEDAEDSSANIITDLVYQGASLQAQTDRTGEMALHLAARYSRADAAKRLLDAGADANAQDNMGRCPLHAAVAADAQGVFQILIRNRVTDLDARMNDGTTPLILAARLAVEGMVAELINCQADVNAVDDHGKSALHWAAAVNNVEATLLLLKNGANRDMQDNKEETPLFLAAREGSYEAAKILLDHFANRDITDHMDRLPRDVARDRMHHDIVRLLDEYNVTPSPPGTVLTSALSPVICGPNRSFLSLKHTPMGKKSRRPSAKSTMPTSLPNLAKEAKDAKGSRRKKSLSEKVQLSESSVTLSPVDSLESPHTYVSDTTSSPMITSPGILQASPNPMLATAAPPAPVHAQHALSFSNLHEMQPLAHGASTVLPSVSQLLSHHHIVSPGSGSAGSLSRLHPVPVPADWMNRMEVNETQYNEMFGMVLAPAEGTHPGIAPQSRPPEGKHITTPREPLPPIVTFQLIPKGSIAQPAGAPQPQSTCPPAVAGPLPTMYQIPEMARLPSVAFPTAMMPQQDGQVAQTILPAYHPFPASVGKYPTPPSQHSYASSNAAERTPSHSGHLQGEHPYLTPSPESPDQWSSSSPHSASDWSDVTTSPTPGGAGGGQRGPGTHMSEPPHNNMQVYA
# [6] = molecular target: Pro-neuregulin-1, membrane-bound isoform (Homo sapiens) (UniProt Q02297); assay: small molecules binding neuregulin-1 protein – biochemical, small-molecule microarray, fluorescence 635/667, psychiatric disease protein project, primary screen (AID 1075); conditions: NRG1 binding, 635 nm fluorescence, higher = more signal;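 note: score combines 667 nm spot fluorescence with signal to noise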
# Chain of Pro-neuregulin-1, membrane-bound isoform (Homo sapiens) (Q02297 whole entry, looked up, the tested form may be a part, canonical isoform): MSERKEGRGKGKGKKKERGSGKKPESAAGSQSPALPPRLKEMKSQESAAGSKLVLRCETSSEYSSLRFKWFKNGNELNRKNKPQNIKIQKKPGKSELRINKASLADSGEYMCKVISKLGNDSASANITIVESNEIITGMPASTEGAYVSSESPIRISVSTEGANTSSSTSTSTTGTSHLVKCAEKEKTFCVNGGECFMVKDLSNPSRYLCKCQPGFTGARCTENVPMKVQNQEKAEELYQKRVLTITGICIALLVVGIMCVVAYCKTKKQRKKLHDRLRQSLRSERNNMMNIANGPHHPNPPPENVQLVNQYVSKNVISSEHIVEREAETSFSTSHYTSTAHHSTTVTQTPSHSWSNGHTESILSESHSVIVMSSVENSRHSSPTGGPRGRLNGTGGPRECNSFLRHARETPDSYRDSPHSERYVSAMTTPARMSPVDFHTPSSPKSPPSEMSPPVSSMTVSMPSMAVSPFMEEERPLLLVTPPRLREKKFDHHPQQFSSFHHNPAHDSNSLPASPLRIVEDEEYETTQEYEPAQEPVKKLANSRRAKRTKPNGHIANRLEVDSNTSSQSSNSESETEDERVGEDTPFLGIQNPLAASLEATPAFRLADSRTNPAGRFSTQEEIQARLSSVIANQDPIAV
# [7] = test system: Neuregulin-1 EGF-like domain; assay: small molecules binding NRG1 EGF domain – biochemical, small-molecule microarray, 635 nm fluorescence, primary screen (AID 1081); conditions: higher = more signal;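 note: binding of the protein to compounds printed on small-molecule microarray slides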
# [8] = FRG1 expression reporter modulators in myotubes – cell-based, C2C12 myotubes, firefly/Renilla luciferase, luminescence, FRG1 inhibition for FSHD, primary screen (AID 1084); conditions: FRG1 promoter luciferase, higher = more signal, called active from +8 up or from −8 down
# [9] = small molecules captured by biotinylated probe aFST – biochemical, small-molecule microarray, fluorescence 635/667, stem cell growth factor project, primary screen (AID 1086); conditions: higher = more signal;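 note: score merges 667 nm fluorescence with signal-to-noise of each printed compound spot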
# [10] = binders of probe aHhip on microarray, primary screen, stem cell growth factor project, biochemical, small-molecule microarray, fluorescence 635/667 (AID 1087); conditions: higher = more signal;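 note: score merges spot fluorescence at 667nm with spot signal to noise ratio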
# [11] = test system: PRMT1 (protein arginine N-methyltransferase 1); assay: small molecules binding arginine methyltransferase PRMT1 – biochemical, small-molecule microarray, 635 nm fluorescence, primary screen (AID 1088); conditions: higher = more signal;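 note: binding of Prmt1 protein to compounds spotted on small-molecule microarray slides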
# [12] = growth effects on S. cerevisiae YJM789 – YJM789 clinical isolate, OD600, 24 h, basal, primary screen (AID 1089); conditions: higher = more signal, called active from +8 up or from −8 down;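 note: growth of clinical yeast isolate S. cerevisiae YJM 789 seeded 1000 cells per well; test concentration not given here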
# [13] = S. pombe growth modifiers, basal conditions – strain 972, OD600, 24 h, no modulator, primary screen (AID 1090);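 note: basal condition with compound alone and no growth modifier present; test concentration not given here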; conditions: S. pombe 972 growth, higher = more signal, called active from +8 up or from −8 down
# [14] = budding yeast growth modifiers under rapamycin – strain BY4716, OD600, 96 h, primary screen (AID 1091); note: test concentration not given here; conditions: S. cerevisiae BY4716 + rapamycin, higher = more signal, called active from +8 up or from −8 down
# [15] = molecular target: Torsin-1A-interacting protein 2 (Homo sapiens) (UniProt Q8NFQ8); assay: small molecules binding lysate-expressed LULL1 – cell lysate, human LULL1 lysate, 635/667 nm fluorescence, primary screen (AID 1092); conditions: small-molecule microarray, hLULL1 lysate binding, 635 nm fluorescence; higher = more signal;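 note: probe is lysate of COS7 cells overexpressing human LULL1; score merges per-feature 667 nm fluorescence with signal-to-noise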
# Chain of Torsin-1A-interacting protein 2 (Homo sapiens) (Q8NFQ8 whole entry, looked up): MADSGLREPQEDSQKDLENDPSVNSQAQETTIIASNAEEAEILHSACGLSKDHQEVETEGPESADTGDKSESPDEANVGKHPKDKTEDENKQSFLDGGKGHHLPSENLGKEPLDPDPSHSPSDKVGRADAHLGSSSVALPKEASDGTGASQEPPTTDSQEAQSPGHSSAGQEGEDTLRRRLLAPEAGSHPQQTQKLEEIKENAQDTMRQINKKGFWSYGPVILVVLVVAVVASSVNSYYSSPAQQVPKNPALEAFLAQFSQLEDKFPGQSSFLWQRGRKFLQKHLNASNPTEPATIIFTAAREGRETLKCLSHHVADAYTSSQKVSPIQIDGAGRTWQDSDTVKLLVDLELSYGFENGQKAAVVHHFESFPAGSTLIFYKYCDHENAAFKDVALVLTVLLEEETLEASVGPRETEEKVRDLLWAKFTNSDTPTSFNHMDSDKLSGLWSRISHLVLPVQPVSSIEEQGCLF
# [16] = optical density change of DRC41 E. coli – strain DRC41, OD650, 24 h, E. coli filamentation project, primary screen (AID 1093);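 note: MC1000 strain lacking acrAB efflux and sulA so SOS filamentation is blocked; test concentration not given here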; conditions: E. coli DRC41 growth, higher = more signal, called active from +8 up or from −8 down
compound,measurement,setting,value
C=C(C1=CCN(S(=O)(=O)c2ccc(C)cc2)C1)[C@@H](OC(C)=O)[C@@H]1CCCN1S(=O)(=O)c1ccccc1[N+](=O)[O-],composite z-score,[1],-0.0883
same,composite z-score,[2],-0.189
same,composite z-score,[3],-0.05
same,composite z-score,[4],0.487
same,composite z-score,[5],-0.574
same,composite z-score,[6],-0.158
same,composite z-score,[7],0.406
same,z-score,[8],-3.21 (inactive)
same,composite z-score,[9],-0.344
same,composite z-score,[10],-0.0994
same,composite z-score,[11],-0.267
same,z-score,[12],0.943 (inactive)
same,z-score,[13],0.0893 (inactive)
same,z-score,[14],1.82 (inactive)
same,composite z-score,[15],1.2
same,z-score,[16],2.89 (inactive)
C=CCNC(=O)[C@@H]1[C@H]2C(=O)O[C@H](c3ccccc3)[C@H](c3ccccc3)N2[C@H](c2ccc(O)cc2)[C@@]12C(=O)Nc1ccccc12,composite z-score,[1],-0.156
same,composite z-score,[2],0.654
same,composite z-score,[3],-0.0521
same,composite z-score,[4],0.0546
same,composite z-score,[5],-0.554
same,composite z-score,[6],1.31
same,composite z-score,[7],0.574
same,z-score,[8],0.674 (inactive)
same,composite z-score,[9],-0.0542
same,composite z-score,[10],-0.251
same,composite z-score,[11],1.45
same,z-score,[12],0.455 (inactive)
same,z-score,[13],-1.32 (inactive)
same,z-score,[14],1.89 (inactive)
same,composite z-score,[15],2.8
same,z-score,[16],2.14 (inactive)
C=C(COC)/C(=C/C[C@H](OC(C)=O)c1cccc(OCCO)c1)c1cc(C(=O)OC)ccc1OC,composite z-score,[1],-0.269
same,composite z-score,[2],0.952
same,composite z-score,[3],-0.0986
same,composite z-score,[4],0.318
same,composite z-score,[5],-0.38
same,composite z-score,[6],0.0557
same,composite z-score,[7],0.691
same,z-score,[8],-3.63 (inactive)
same,composite z-score,[9],0.276
same,composite z-score,[10],-0.0296
same,composite z-score,[11],0.905
same,z-score,[12],-25.1 (active)
same,z-score,[13],-20.5 (active)
same,z-score,[14],-4.33 (inactive)
same,composite z-score,[15],0.574
same,z-score,[16],1.57 (inactive)
CN(C)CCCC[C@@H]1NC(=O)[C@@H]2C[C@H](C(=O)NCCCCCNC(=O)CS)[C@H](c3cccc(OCCO)c3)N2C1=O,composite z-score,[1],0.32
same,composite z-score,[2],0.532
same,composite z-score,[3],-0.101
same,composite z-score,[4],0.141
same,composite z-score,[5],0.393
same,composite z-score,[6],0.267
same,composite z-score,[7],1.2
same,z-score,[8],0.37 (inactive)
same,composite z-score,[9],0.19
same,composite z-score,[10],0.259
same,composite z-score,[11],1.07
same,z-score,[12],-2.64 (inactive)
same,z-score,[13],-1.81 (inactive)
same,z-score,[14],-2.15 (inactive)
same,composite z-score,[15],0.127
same,z-score,[16],2.1 (inactive)
O=C1c2ccccc2[C@](Cc2ccccc2I)(C(=O)O)[C@H](c2ccc(CO)cc2)N1Cc1ccccc1Cl,composite z-score,[1],0.668
same,composite z-score,[2],0.651
same,composite z-score,[3],-0.0301
same,composite z-score,[4],0.0635
same,composite z-score,[5],0.268
same,composite z-score,[6],0.955
same,composite z-score,[7],0.819
same,z-score,[8],0.17 (inactive)
same,composite z-score,[9],0.43
same,composite z-score,[10],-0.0994
same,composite z-score,[11],1.21
same,z-score,[12],-0.818 (inactive)
same,z-score,[13],-1.53 (inactive)
same,z-score,[14],-1.19 (inactive)
same,composite z-score,[15],1.82
same,z-score,[16],1.13 (inactive)
C=C(C(=O)CC[C@@H](OC(C)=O)c1ccccc1OCCO)C(C)C,composite z-score,[1],-0.354
same,composite z-score,[2],-0.363
same,composite z-score,[3],-0.133
same,composite z-score,[4],0.664
same,composite z-score,[5],-0.553
same,composite z-score,[6],-0.267
same,composite z-score,[7],-0.29
same,z-score,[8],-2.13 (inactive)
same,composite z-score,[9],-0.575
same,composite z-score,[10],-0.0994
same,composite z-score,[11],0.526
same,z-score,[12],-6.28 (inactive)
same,z-score,[13],-20.5 (active)
same,z-score,[14],-2.44 (inactive)
same,composite z-score,[15],-0.0719
same,z-score,[16],1.27 (inactive)
NC(=O)N1C(=O)C2C(C1=O)C1C=C(c3ccc(CO)cc3)C2C(C2CC2)N1Cc1cc2c(cc1Br)OCO2 (stereo not given),composite z-score,[1],0.567
same,composite z-score,[2],0.778
same,composite z-score,[3],-0.105
same,composite z-score,[4],-0.277
same,composite z-score,[5],-0.204
same,composite z-score,[6],0.976
same,composite z-score,[7],0.887
same,z-score,[8],-2.01 (inactive)
same,composite z-score,[9],0.0417
same,composite z-score,[10],-0.0237
same,composite z-score,[11],0.364
same,z-score,[12],-0.779 (inactive)
same,z-score,[13],-3.29 (inactive)
same,z-score,[14],-1.32 (inactive)
same,composite z-score,[15],1.86
same,z-score,[16],1.19 (inactive)
C/C=C/[C@@H](CCn1cc(CCO[Si](C(C)C)(C(C)C)C(C)C)nn1)[Si](C)(C)c1ccc(OC)cc1,composite z-score,[1],0.502
same,composite z-score,[2],-0.416
same,composite z-score,[3],-0.271
same,composite z-score,[4],-2.29
same,composite z-score,[5],-2.88
same,composite z-score,[6],-0.774
same,composite z-score,[7],-0.48
same,z-score,[8],-1.33 (inactive)
same,composite z-score,[9],-0.986
same,composite z-score,[10],-0.413
same,composite z-score,[11],-0.551
same,z-score,[12],-3.08 (inactive)
same,z-score,[13],-2.88 (inactive)
same,z-score,[14],-1.94 (inactive)
same,composite z-score,[15],-0.356
same,z-score,[16],-0.715 (inactive)
CC(C)C[C@@H]1NC(=O)[C@@]23C(=O)N[C@@H](Cc4ccccc4)C2[C@H](C)[C@@]2(C)O[C@H]2C3/C=C/CC/C=C/CNC(=O)[C@@H](C)NC1=O (stereo not given in full),composite z-score,[1],-0.574
same,composite z-score,[2],0.408
same,composite z-score,[3],-0.178
same,composite z-score,[4],0.408
same,composite z-score,[5],0.578
same,composite z-score,[6],-0.418
same,composite z-score,[7],0.635
same,z-score,[8],-1.05 (inactive)
same,composite z-score,[9],0.17
same,composite z-score,[10],0.21
same,composite z-score,[11],0.118
same,z-score,[12],0.395 (inactive)
same,z-score,[13],-0.619 (inactive)
same,z-score,[14],-0.697 (inactive)
same,composite z-score,[15],-0.664
same,z-score,[16],2.82 (inactive)
COC(=O)C1=CC(c2ccc(CO)cc2)=CC(C2CC2)N(C)C=C1C(=O)OC (stereo not given),composite z-score,[1],0.315
same,composite z-score,[2],0.903
same,composite z-score,[3],-0.0538
same,composite z-score,[4],-0.0649
same,composite z-score,[5],0.115
same,composite z-score,[6],1.61
same,composite z-score,[7],0.97
same,z-score,[8],-1.67 (inactive)
same,composite z-score,[9],0.0593
same,composite z-score,[10],-0.0994
same,composite z-score,[11],1.31
same,z-score,[12],-5.61 (inactive)
same,z-score,[13],-4.93 (inactive)
same,z-score,[14],-2.41 (inactive)
same,composite z-score,[15],2.6
same,z-score,[16],0.585 (inactive)
